Screening results (PubChem)
An excerpt weighted towards active compounds, which were near 3.4% of everything screened.
PAFAH2 inh – PAFAH2 (human) inhibition. recombinant PAFAH2, FP-rhodamine activity probe, fluorescence polarization. inhibition, % at 3.39 µM. 0.99% of 340,000 active. AID 492956;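 active = inhibition above the mean over all tested compounds plus 3 SD, cut at about 30% in these data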;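 note: inhibitors block probe labeling of enzyme so polarization drops; 0% = enzyme with DMSO and 100% = wells lacking PAFAH2 protein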
pPAFAH FP inh – pPAFAH (human) enzyme inhibition; recombinant pPAFAH, FP-rhodamine probe fluorescence polarization; 1.5% of 330,000 active; inhibition, % at 3.39 µM;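 active = inhibition above the mean inhibition across the screen plus 3 SD, cut at about 25% in these data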;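 note: inhibitors block binding of the rhodamine activity-based probe so polarization drops; 0% = enzyme with DMSO and 100% = wells lacking pPAFAH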
PAFAH1B3 FP inh – PAFAH1B3 (human) inhibition. inhibition, % at 3.39 µM. Q15102. 0.28% of 340,000 active. recombinant PAFAH1B3, FP-rhodamine probe, fluorescence polarization;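 active = inhibition above the screen-wide average of all tested compounds plus 3 SD, cut at about 25% in these data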;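 note: 0% = enzyme with DMSO only and 100% = wells lacking PAFAH1B3 protein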
PP5 inh – PP5 (human) phosphatase inhibition. P53041. purified PP5c, OMFP substrate fluorescence. inhibition, % at 6.7 µM. 0.18% of 320,000 active. AID 1987;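 active = inhibition above the campaign's mean inhibition across all tested compounds plus 3 SD, cut at about 9.5% in these data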;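 note: 0% = DMSO only and 100% = 100 µM cantharidin control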
PAFAH1B2 inh – inhibitors of human PAFAH1B2; recombinant PAFAH1B2, FP-rhodamine activity probe, fluorescence polarization; inhibition, % at 3.39 µM; P68402; 1.2% of 340,000 active; AID 492953;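 active = inhibition above the mean of all tested compounds plus 3 SD, cut at about 24% in these data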;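 note: 0% = enzyme with DMSO and 100% = wells lacking PAFAH1B2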
Target sequence (P68402 whole entry, looked up): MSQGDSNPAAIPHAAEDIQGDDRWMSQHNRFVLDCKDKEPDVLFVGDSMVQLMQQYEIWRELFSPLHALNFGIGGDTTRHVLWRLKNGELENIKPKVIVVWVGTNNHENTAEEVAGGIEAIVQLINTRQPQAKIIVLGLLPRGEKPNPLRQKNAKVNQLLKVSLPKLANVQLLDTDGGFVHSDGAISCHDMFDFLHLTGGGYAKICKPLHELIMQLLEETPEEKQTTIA
PP1 counter – counter-screen for PP5 inhibitors: inhibitors of human PP1-alpha; 0.9% of 320,000 active; AID 2235; inhibition, % at 6.7 µM; purified PP1alpha, OMFP fluorescence;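 active = inhibition above the mean inhibition of all tested compounds plus 3 SD, computed separately for each screening campaign, cut at about 15% in these data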
Target sequence (P62136 whole entry, looked up): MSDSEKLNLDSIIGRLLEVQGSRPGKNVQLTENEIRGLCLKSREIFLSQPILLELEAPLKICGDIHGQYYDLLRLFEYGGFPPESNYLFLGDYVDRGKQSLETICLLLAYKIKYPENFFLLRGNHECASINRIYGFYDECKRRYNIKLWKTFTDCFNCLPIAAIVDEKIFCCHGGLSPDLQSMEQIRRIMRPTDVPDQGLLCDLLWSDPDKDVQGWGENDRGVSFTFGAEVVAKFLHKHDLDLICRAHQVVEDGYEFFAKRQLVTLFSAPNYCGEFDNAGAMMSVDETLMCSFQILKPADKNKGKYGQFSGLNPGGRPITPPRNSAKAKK
Numbers without * were called inactive; · = not tested or not shown.

SMILES | PAFAH2 inh | pPAFAH FP inh | PAFAH1B3 FP inh | PP5 inh | PAFAH1B2 inh | PP1 counter
CC[N+]1(C)CCC(O)(c2ccc(OC)cc2)C(C(=O)c2ccc(OC)cc2)C1 (configuration not stated) | -5 | · | 13 | · | 4 | ·
O=C1c2ccccc2-c2onc3ccc(NCCCn4ccnc4)c1c23 | · | 105* | · | -14 | · | -18
COc1ccc(Br)cc1/C=C\C(=O)NCc1cccnc1 | 14 | 2 | 8 | 0 | 0 | 0
Cc1cccc(NC(=O)C(C)OC(=O)c2ccccc2NS(=O)(=O)c2cc(C)c(C)c([N+](=O)[O-])c2)c1 (configuration not stated) | -25 | -6 | -16 | 1 | -6 | 4
Cc1ccc(C(=O)C2=C(O)C(=O)N(CCCn3ccnc3)C2c2ccc(OC(C)C)cc2)o1 (configuration not stated) | -2 | 3 | -8 | -9 | 0 | 15*
COc1ccc(OC)c(C2=NS(=O)(=O)N(C)C(C(=O)NCc3ccco3)=C2)c1 | -3 | 6 | 3 | 4 | 3 | -5
C[n+]1c(-c2ccccc2)cc2c(=Cc3ccc([N+](=O)[O-])cc3)c3ccccc3n21 | 81* | · | 39* | · | 6 | ·
Fc1ccccc1OCC1CCCN(Cc2nc(CC3CC3)no2)C1 (configuration not stated) | 3 | 3 | -7 | 1 | 3 | -1
COc1ccc(S(=O)(=O)Cc2ccc(C(=O)NCC(OC)OC)o2)cc1 | -7 | -4 | 0 | -1 | 7 | -5
O=C(CSc1ccc2ccccc2c1)NCc1cccs1 | -2 | -5 | 4 | -1 | 26* | 0
Cc1ccc(C(=O)C2=C(O)C(=O)N(Cc3cccnc3)C2c2ccc(Br)cc2)o1 (configuration not stated) | 12 | 2 | 12 | 3 | 5 | 19*
O=C(O)CCCN1C(=O)/C(=C\c2ccc(-c3nc4ccccc4s3)o2)SC1=S | 41* | 30* | 25 | 3 | 13 | -5
COc1cccc(/C=N/Nc2nccnc2Cl)c1O | 3 | · | 11 | · | 4 | ·
CCOc1ccc(N2C(=O)CS/C2=C(\C(Cl)=C(Cl)Cl)[N+](=O)[O-])cc1 | 0 | 28* | 11 | 1 | 2 | 5
Cc1ccc(NS(=O)(=O)c2cccs2)c(C)c1 | -12 | 28* | 4 | 3 | 4 | -4
CC(C)[C@H](NS(=O)(=O)c1ccccc1)C(=O)OCC(=O)N1N=C(c2ccc(Cl)cc2)CC1c1ccco1 (some centres not stated) | 0 | 15 | 0 | 5 | 2 | 16*
O=C1N[C@@H](Cc2ccccc2)COC(=O)[C@@H](Cc2ccc(F)cc2)C/C=C\C[C@@H]1CC(=O)N(CCO)Cc1ccccc1 | 1 | 9 | -2 | · | 41* | ·
O=C(CN1C(=O)c2ccccc2S1(=O)=O)NCCSCc1c(F)cccc1Cl | 6 | 9 | 6 | 2 | 3 | 3
CC(=O)Nc1c(NC(=O)CC#N)[nH]c2c(c1=O)c(=O)n(C)c(=O)n2C | -4 | 2 | 0 | -2 | 2 | 1
Cc1cccc(OCC(=O)N/N=C/CC(C)c2ccccc2)c1C (configuration not stated) | 12 | 4 | 0 | 2 | 3 | 4
COc1ccc(Cc2nnc(SCC(=O)N3CCCCC3)o2)cc1 | 3 | 0 | 2 | 0 | 6 | -1
Cc1ccc(SCC(=O)OCC(=O)NCc2cccs2)cc1 | 3 | 24 | 5 | 0 | 28* | 5
O=C1C=C(c2ccccc2)C(c2ccccc2)C1 (configuration not stated) | 5 | · | 4 | · | 21 | ·
COc1ccc2c(-c3ccccc3)cc(SCC(=O)N(C)C)nc2c1 | 5 | 33* | 5 | 3 | -1 | 2
CN(C(=O)COC(=O)c1cc(-c2ccc(Cl)s2)nc2ccccc12)C1CCS(=O)(=O)C1 (configuration not stated) | -2 | 3 | -4 | 3 | -8 | 2
SMILES | PAFAH2 inh | pPAFAH FP inh | PAFAH1B3 FP inh | PP5 inh | PAFAH1B2 inh | PP1 counter
N/C(=N\OC(=O)CCc1ccccc1)c1cccc(Br)c1 | 6 | 4 | 8 | 1 | 67* | -3
O=C(NCc1nnc2c(C(F)(F)F)cc(Cl)cn12)c1cccs1 | 0 | -3 | -3 | 2 | -1 | 4
CC(C)N(Cc1ccccc1)C(=O)COC(=O)C1CCN(S(=O)(=O)c2ccc3c(c2)OCCO3)CC1 | -7 | 7 | 5 | 0 | 1 | 16*
O=C(COC(=O)c1ccc(F)cc1)NC1CC1 | 22 | 1 | 8 | 3 | 4 | -5
Cc1onc(-c2ccccc2)c1C(=O)NNC(=S)NC(=O)/C=C/c1ccccc1 | 5 | 11 | 5 | 4 | 7 | 14
CN(CC(=O)Nc1ccccc1Br)C(=O)CNC(=O)Cc1cccc2ccccc12 | 3 | 8 | 3 | 1 | 10 | -3
COc1cc(C(=O)NS(=O)(=O)c2ccccc2C)ccc1Cc1cn(C)c2ccc(NC(=O)OC3CCCC3)cc12 | · | 24 | · | 2 | · | 24*
Cc1nc(C)c(C(=O)OCC(=O)Nc2ccccc2)s1 | 95* | 26* | 13 | -2 | -1 | -5
O=C(COc1coc(CN2CCN(c3cccc(Cl)c3)CC2)cc1=O)NC1CCCC1 | 7 | 1 | 5 | 2 | 4 | -5
O=C(CCC(=O)NCCCc1ccccc1)NCCCc1ccccc1 | 6 | 10 | 0 | 2 | 9 | 0
O=C(Nc1ccccn1)c1ccc([N+](=O)[O-])o1 | 9 | 0 | 5 | 2 | 2 | -3
Cn1c(=O)c(C#N)c(-c2ccc(F)cc2)c2cc(C(=O)c3cc(Cl)cc(Cl)c3O)cnc21 | 14 | 26* | 8 | 4 | 7 | 13
O=c1[nH][nH]c(-c2ccccc2)c1-c1ccccc1 | 3 | · | 12 | · | 25* | ·
Nc1c(C(=O)NC2CCCC2)c2nc3ccccc3nc2n1N | -1 | 25* | 0 | 3 | 3 | -3
Cc1ccc(OCC(=O)Nc2ccc([N+](=O)[O-])cc2)cc1 | 11 | 1 | 12 | -3 | 5 | -3
N/C(=N\OC(=O)CCc1ccccc1)c1ccc(Br)cc1 | -2 | 6 | 4 | -1 | 71* | -4
C/C(=N\O)C1/C(=N/O)CC2C1C2(C)C (configuration not stated) | 9 | 3 | -3 | -2 | 34* | -2
